# Results taken from PubChem BioAssay AID686978 (National Center for Advancing Translational Sciences (NCATS), 2013).
# The whole screen tested about 420,000 compounds, of which about 64,000 (15%) were called active. Inconclusive results (about 27%) are left out. These entries were drawn from the full list. Values without a mark were called inactive. The call rests on the fitted dose curve; in most records, active means well fitted inhibition curve with a large enough effect; inconclusive means small, poorly fitted or top-dose-only effect; inactive means flat fitted curve, though single readings scatter.
# Assay: qHTS for Inhibitors of human tyrosyl-DNA phosphodiesterase 1 (TDP1): qHTS in cells in absence of CPT; further: nearly all actives have a fitted effect of over 55% in size
# Conditions: DT40 Tdp1-/- hTDP1 cells, no CPT, ATP luminescence, 48 h; activity change, negative = growth inhibition: at 46.2 µM (top of the series)
# How it was run: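 Growth of hTDP1-complemented DT40 Tdp1-knockout cells is measured by ATP luminescence after at least 48 hr compound exposure at 37 °C, with DMSO substituting for the 20 nM CPT used in the parallel screen.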
# On the % scale 0 is the no-effect control and ±100 the full control effect; potency means the concentration at half of the fitted maximal effect.
SMILES,"activity change, negative = growth inhibition [%]",Potency
Cc1nn(C)c(Oc2ccc(Cl)cc2)c1C=O,-24.7,
CN(C)C(=O)CSc1n[nH]c(-c2ccco2)n1,2.59,
OCCc1ccc(NCCc2ccco2)cc1,-7.84,
COc1cc(OC)c(N(C)C(=O)c2cc3c(=O)oc4ccccc4c3s2)cc1Cl,-0.861,
CCOC(=O)C1CCN(C(=O)CN2C(=O)NC(C)(c3ccc4cc(OC)ccc4c3)C2=O)CC1 (stereo not drawn),,10.3 µM (active)
CCOC(=O)c1c(C)[nH]c(C)c1S(=O)(=O)N(C)CC(=O)Nc1ccccc1C,-10.7,
O=C(O)CCC(=O)Nc1ccc(N2CCOCC2)cc1,-10.6,
NC(=O)C1CCN(C(=O)COc2ccc3c4c(c(=O)oc3c2)CCC4)CC1,3.58,
CCCc1nc(-c2cc3cc(C)ccc3[nH]c2=O)no1,-0.734,
Cc1ccc(CCNC(=O)c2ccc3c(c2)nc2n3CCC(C)C2)cc1 (stereo not drawn),-23.5,
COC(=O)c1sccc1NS(=O)(=O)c1ccc(F)cc1F,-15.1,
Oc1ccc(/C=N/N(Cc2ccccc2)c2ccccc2)cc1,0.739,
O=c1oc(-c2ccco2)nc2sc3c(c12)CCCCC3,-13.5,
Cc1ccccc1NC(=O)Cn1c(=O)n(Cc2ccco2)c(=O)c2ccc(C(=O)NC3CCCC3)cc21,-16.3,
Cc1cccc2cc(CN(C(=O)c3cccs3)c3ccccc3)c(=O)[nH]c12,-20.8,
COc1ccc(N2C(=O)NC(NS(=O)(=O)c3ccc(Cl)cc3)(C(F)(F)F)C2=O)cc1 (stereo not drawn),-19.7,
Cc1cc2c(cc1C)N(C(=O)CN1C(=O)c3ccccc3C1=O)C(C)(C)c1ssc(=S)c1-2,,25.9 µM (active)
Cc1ccc(NC(=O)c2ccccn2)cc1S(=O)(=O)N1CCOCC1,-6.82,
COc1ccc(OC)c(C(C)NC(=S)Nc2ccc(S(=O)(=O)Nc3ncccn3)cc2)c1 (stereo not drawn),1.85,
CCc1cc2c(=O)n(-c3ccccc3)c(SCC(=O)O)nc2s1,4.2,
CCn1c(SCC(=O)NC2=NCCS2)nnc1C(C)NC(=O)c1ccccc1F (stereo not drawn),-2.37,
COc1ccccc1N1CCN(/N=C/c2ccc(O)cc2O)CC1,-1.21,

SMILES,"activity change, negative = growth inhibition [%]",Potency
CC(=O)N(C)c1ccc(NC(=O)Nc2cccc3ccccc23)cc1,5.69,
Cn1c(=O)c2cc(S(=O)(=O)NCCC(=O)Nc3ccc(F)cc3F)ccc2n(C)c1=O,-27.1,
Cc1c(C(=O)NCC2CC2)sc(=O)n1Cc1cccc(F)c1,-6,
CSc1cccc(NC(=S)N(Cc2ccccc2)Cc2ccccn2)c1,,20.6 µM (active)
N=c1c2c(-c3ccccc3)c(-c3ccccc3)n(Cc3ccccc3)c2ncn1CCCO,,18.4 µM (active)
O=C(NCCc1ccccc1)C1CC1,19.3,
CCOc1ccc(NC(=O)CN(C)C(=O)Cn2c(=O)cnc3ccccc32)cc1OCC,-27.1,
O=C(CCN1C(=O)c2ccccc2C1=O)C1=NN[C@@H]2C(=O)N(c3ccc(F)cc3)C(=O)[C@H]12,0.514,
CCn1c(SCC(=O)NC2CCCC2)nnc1-c1ccoc1C,-5.53,
CC(C)c1cc(C(=O)N/N=C/C(Br)=C/c2ccccc2)n[nH]1,,2.59 µM (active)
CC(=O)N1c2ccc(S(=O)(=O)N3CCCC(C(=O)Nc4cccc(Cl)c4)C3)cc2CC1C (stereo not drawn),,20.6 µM (active)
CCCCOc1ccc(C(=O)NN2CCN(C)CC2)cc1,0.162,
COCCCNC(=O)c1c(NC(=O)c2cc(=O)c3cc(C)c(C)cc3o2)sc2c1CCCC2,-16.2,
Cc1ccc(NC(=O)CCCNC(=O)c2ccc(Cl)cc2)cc1S(=O)(=O)N1CCOCC1,-18.1,
COCc1cc(=O)n2[nH]c(C)c(-c3ccccc3)c2n1,-22,
COc1ccc(-n2c(=O)c(C)nc3cnc(N4CCOCC4)nc32)cc1,-11.1,
O=C(COC(=O)c1ccc(O)cc1O)NNC(=O)c1cccs1,-10,
COc1cccc(CSc2nc3nc(C)cc(C)n3n2)c1,-1.82,
CCn1c(=O)cc(O)c2ccccc21,-9.55,
CC(=O)c1cccc(NC(=O)C2CCCN(S(=O)(=O)c3cccc4nonc34)C2)c1 (stereo not drawn),-27.5,
Cc1cc(NC(=O)c2ccc(F)cc2)ccc1NC(=O)c1ccco1,-27.6,
Cc1ccc(S(=O)(=O)n2nc(OC(=O)C(C)(C)C)cc2N)cc1,-29.9,

SMILES,"activity change, negative = growth inhibition [%]",Potency
O=C(O)/C=C/c1cn(Cc2ccccc2)nc1-c1cccs1,6.28,
CCOCC(=O)Nc1ncc(S(=O)(=O)c2ccc([N+](=O)[O-])cc2)s1,-18.6,
CC1C(=O)Nc2ccccc2N1C(=O)c1c(F)cccc1F (stereo not drawn),-18.1,
Cc1cccc(C(=O)Nc2ccc(Oc3cnccn3)cc2)c1,8.2,
S=C(NCC1CCCO1)N1CCN(c2ccc(Cl)c(Cl)c2)CC1 (stereo not drawn),,20.6 µM (active)
Cc1ccc(-c2ccc(CN3C(C(C)C)C(=O)N(Cc4cn(CCC5OCCCO5)nn4)CCS3(=O)=O)cc2)cc1 (stereo not drawn),,11.6 µM (active)
Nc1nnc(SCCN2C(=O)c3ccccc3S2(=O)=O)s1,-19.8,
CC(NC(=O)c1ccc(S(=O)(=O)Nc2ccccc2)cc1)c1ccc(S(N)(=O)=O)cc1 (stereo not drawn),3.6,
N#C/C(=C(/O)COC(=O)COc1ccc(Cl)cc1)c1nc2ccccc2[nH]1,,4.61 µM (active)
CC(OC(=O)c1ccc(Cl)cc1O)C(=O)NCCC1=CCCCC1 (stereo not drawn),-14,
CN(C)c1nc(Nc2ccc(Cl)c(Cl)c2)nc(N(C)C)n1,,10.3 µM (active)
COc1ccc(NC(=O)Nc2cccc(-c3noc(C)n3)c2)cc1,-28.2,
CC(=O)Oc1ccc(-c2nc3c(C)cccc3c(=O)o2)cc1,-8.38,
Cc1ccc(CSCC2Nc3ccc(C(=O)N4CCN(c5ccc(F)cc5)CC4)cc3NC2=O)cc1 (stereo not drawn),,16.4 µM (active)
COC(=O)C1(C)NC(c2ccc(F)cc2)C2C(=O)N(c3ccccc3)C(=O)C21 (stereo not drawn),17.9,
CCOc1ccc(N(C)S(=O)(=O)c2cnc[nH]2)cc1,-8.49,
CCOc1ccc(C(=O)NCC(=O)N2CCCCCCC2)cc1OCC,0.068,
COCCNc1cc(NCCOC)c([N+](=O)[O-])cc1[N+](=O)[O-],13.4,
CCc1nn(CC(=O)N2CCN(c3cccc(C(F)(F)F)c3)CC2)c(=O)c2cc3occc3n12,-10.6,
C/C(=N\NC(N)=S)c1cccnc1,-3.42,
O=P(O)(O)C(O)c1ccc2ccccc2c1 (stereo not drawn),8.08,
COCCSc1nnc(NC(=O)c2cc(OC)c(OC)cc2[N+](=O)[O-])s1,-0.273,

SMILES,"activity change, negative = growth inhibition [%]",Potency
CCNC(=O)c1ccc(OCC(=O)Nc2ccc(F)cc2)c(OC)c1,-7.12,
Cc1ccc(C(=O)N/C(=C\c2ccco2)C(=O)NC2CCS(=O)(=O)C2)cc1 (stereo not drawn),6.49,
O=C(CCCOc1ccccc1)NNC(=O)c1ccc(Cl)cc1,5.41,
Nc1nonc1-n1nnc(C(=O)N/N=C/C2CCCCC2)c1-c1ccccc1,6.3,
Cc1cc(NC(=O)c2cccc(Cl)c2)ccc1-c1cc2ccccc2oc1=O,,23.1 µM (active)
COc1ccc(CS(=O)/C(Cl)=C(/Cl)C(=O)Nc2ccc(OC)nc2)cc1 (stereo not drawn),,0.13 µM (active)
COc1ccc2oc(N)nc2c1,-16.7,
CCc1cccc(C)c1NS(=O)(=O)c1c(C)nc2sccn2c1=O,-19.2,
CC(=O)c1nn(-c2ccc(OC(F)(F)F)cc2)nc1Nc1ccccc1,-20.1,
Cc1ccccc1NC(=O)C(C)OC(=O)CCC(=O)N(CC(C)C)c1c(N)n(CC(C)C)c(=O)[nH]c1=O (stereo not drawn),-7.3,
COc1ccc(OCCCON2C(=O)c3ccccc3C2=O)cc1,-0.348,
CN(c1ccc(OCC(=O)NC2=NCCS2)cc1)S(=O)(=O)c1ccc(F)cc1,-12.9,
Cc1nn(CC(=O)Nc2ccc3c(c2)OCO3)c(C)c1[N+](=O)[O-],-10.4,
CC12CCC(C(=O)N(CCC#N)CCC#N)(CC1=O)C2(C)C (stereo not drawn),-4.04,
O=C(O)Cc1sc(-c2ccc(C(=O)O)cc2)nc1-c1ccccc1,1.9,
Cn1cc([N+](=O)[O-])c(C(=O)Nc2ccc3c(c2)OCCO3)n1,-10.6,
COCCNc1nnc(SCC(=O)NNC(=O)c2ccco2)s1,6.29,
CCOC(=O)c1ccc(NC(=O)CC2C(=O)N(c3ccccc3)C(=O)N2Cc2cccs2)cc1 (stereo not drawn),,20.6 µM (active)
CCOC(=O)c1cn(CC(=O)Nc2ccc(C(C)C)cc2)nn1,-21.1,
O=C(CSc1nc2[nH]c(=O)[nH]c(=O)c2s1)Nc1cccc(F)c1,-21.4,
COC(=O)[C@]1(C)N[C@H](c2ccc(-c3ccc(Cl)c(Cl)c3)cc2)[C@@H]2C(=O)N(C)C(=O)[C@@H]21,,16.4 µM (active)
Cc1ccccc1OS(=O)(=O)c1cccc([N+](=O)[O-])c1,-27.5,

SMILES,"activity change, negative = growth inhibition [%]",Potency
CC1CCCCN1C(=O)CCS(=O)(=O)Cc1ccccc1 (stereo not drawn),-3.87,
Cn1c(SCC(=O)C(C)(C)C)nnc1-c1ccccn1,27.4,
O=C(CSc1oc(-c2ccccc2)nc1S(=O)(=O)c1ccc(Br)cc1)NC1CCCCC1,-0.03,
CCCc1nc(N2CCN(C)CC2)c2sc(=S)n(-c3ccccc3)c2n1,,16.4 µM (active)
Cc1ccc2[nH]cc(CCNC(=O)c3ccc([N+](=O)[O-])cc3)c2c1,-27.6,
Cc1ccc(OC(=O)c2cc3ccccc3o2)cc1,-2.8,
COc1ccc(S(=O)(=O)NCCCCOc2ccc(Cl)cc2)cc1,,2.06 µM (active)
CC1CN(C(=O)CCC(=O)NCCCN2CCC(Cc3ccccc3)CC2)c2cc(Cl)ccc2O1 (stereo not drawn),,18.4 µM (active)
SCc1nc2ccc(Cl)cc2[nH]1,,3.98 µM (active)
Cc1csc2nc(COC(=O)c3ccccc3NC(=O)c3ccccc3Cl)cc(=O)n12,,11.6 µM (active)
CCC(C)NC(=O)C1c2ccccc2C(=O)N1Cc1ccccc1 (stereo not drawn),14.2,
COc1cc(C(=O)NNC(=O)CN2C(=O)NC3(CCCC3)C2=O)cc(OC)c1OC,4.78,
COC(=O)CNC(=O)c1cc(-c2ccncc2)nc2ccccc12,-24.2,
COc1ccc(-c2c(C#N)cnc(C)c2C)c(O)c1OC,-27.4,
CN(Cc1ccccc1)C(=O)C(=O)c1cn(CC(=O)N2CCCC2)c2ccccc12,-19.2,
Cc1ccn2c(Nc3ccc4c(c3)OCCO4)c(-c3ccc(C)s3)nc2c1,-9.21,
CCN(CC)CCCNC(=O)c1cn(C)c2ccc(S(=O)(=O)N(C)C3CCCCC3)cc2c1=O,3.24,
COc1ccc(C(=O)Nc2sc(C)c(C)c2CN2CCOCC2)cc1,,23.1 µM (active)
N#Cc1ccc(C(=O)Nc2cccc3cccnc23)c(F)c1,12.3,
Cc1ccc(NC(=O)c2cc(S(=O)(=O)NCCC3=CCCCC3)ccc2F)cc1C,,25.9 µM (active)
